Screening results: PubChem, National Center for Advancing Translational Sciences (NCATS)
Rows were chosen to be rich in hits. Some 9.3% of all compounds tested hit in one or more screens of this group.
ELG1 DNA repair – ELG1-dependent DNA repair inhibition. HEK293T ELG1-luciferase reporter, luminescence, 16 h; DNA damage induced by 5-fluorouridine. Potency, µM (titrated, usually from 46.1 µM), hits mostly inhibitors. 2.3% of 330,000 active. AID 504467; note: nearly all actives have a fitted effect of over 55% in size
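Reporter activity after DNA damage by 5-fluorouridine is monitored. Compound-treated cells incubate 16 hr at 37 °C, then ONE-Glo is added for 30 min before luminescence reading.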
NPC1 prom act – NPC1 promoter activation; Huh7 NPC1 promoter luciferase reporter, 24 h; Potency, µM (highest dose often 9.22 µM), actives largely listed as activators; 2.4% of 320,000 active; AID 485313; note: nearly all actives have a fitted effect of over 60% in size
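Luminescence from an NPC1 promoter-driven luciferase reporter in stably transfected Huh7 cells was measured after 24 h compound treatment at 37 °C, followed by 10 min ambient incubation with luciferase detection reagent.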
ELG1 genotoxic – induces genotoxicity in HEK293T cells with luciferase-tagged ELG1; HEK293T ELG1-luciferase reporter, luminescence, 16 h; Potency, µM (titrated, usually from 46 µM), most hits filed as activators; 1.3% of 330,000 active; note: nearly all actives have a fitted effect of over 60% in size
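Luminescence read-out: rising ELG1-luciferase signal, reflecting elevated ELG1 protein under genetic stress, flags genotoxic compounds. Cells were treated for 16 hr at 37 °C before ONE-Glo detection.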
FLuc counter – firefly luciferase modulation, counter-screen for miR-21 project; P08659; purified FLuc, Km substrates, luminescence inhibition; Potency, µM (titrated, usually from 57.5 µM), actives largely listed as inhibitors; 6.9% of 360,000 active; note: nearly all actives have a fitted effect of over 55% in size
Target sequence (P08659 whole entry, looked up): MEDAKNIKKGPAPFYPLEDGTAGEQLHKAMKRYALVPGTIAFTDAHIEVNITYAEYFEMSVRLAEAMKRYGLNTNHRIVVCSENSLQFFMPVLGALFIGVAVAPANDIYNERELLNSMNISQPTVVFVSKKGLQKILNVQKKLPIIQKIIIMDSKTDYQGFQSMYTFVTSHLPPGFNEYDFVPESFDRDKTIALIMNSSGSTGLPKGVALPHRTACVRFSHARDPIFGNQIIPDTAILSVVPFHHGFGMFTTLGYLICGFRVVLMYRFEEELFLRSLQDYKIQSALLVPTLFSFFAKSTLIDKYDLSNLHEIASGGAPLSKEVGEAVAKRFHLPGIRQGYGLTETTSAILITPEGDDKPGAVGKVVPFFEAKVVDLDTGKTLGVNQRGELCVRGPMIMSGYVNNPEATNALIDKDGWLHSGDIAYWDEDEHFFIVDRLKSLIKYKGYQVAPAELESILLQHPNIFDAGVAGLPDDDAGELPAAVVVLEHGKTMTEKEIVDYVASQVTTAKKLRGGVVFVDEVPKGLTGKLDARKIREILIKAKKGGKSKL
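Purified P. pyralis luciferase (10nM final) with 10uM D-luciferin and 10uM ATP (Km levels) in 50mM Tris acetate pH 7.5, 10mM Mg acetate, 0.01% Tween-20, 0.05% BSA; qHTS 6-point titration, ~60 µM downward; luminescence read.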
Rab9 promoter act – Rab9 promoter activation; Huh7 Rab9 promoter-luciferase reporter, luminescence, 24 h; Potency, µM (doses to about 9.22 µM), hits mostly activators; 2.8% of 320,000 active; note: nearly all actives have a fitted effect of over 60% in size
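Measured in stably transfected Huh7 cells bearing a Rab9 promoter–luciferase construct: 24 h compound treatment at 37 °C, followed by luminescence detection.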
SMN2 splice up – increases expression of the SMN2 splice variant. HEK293 SMN2-luciferase splicing reporter, luminescence, 30-36 h. Potency, µM (highest dose often 46.1 µM), actives largely listed as activators. 2.8% of 210,000 active. AID 1458; note: nearly all actives have a fitted effect of over 55% in size
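HEK293 cells carry an SMN2 minigene-luciferase reporter in which exon 7 inclusion puts luciferase in frame. Cells were seeded at 2000 cells/well, attached for 10-12 hours, then exposed to compounds for 30-36 hours at 37C before ONE-Glo luminescence.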
Numbers stand for hits. Calls come from the whole dose curve; as a rule, active = well fitted curve in the direction sought with a large enough effect; inconclusive = small, poorly fitted or top-dose-only effect, or another doubt; inactive = no such curve, though single readings can be large; an effect the other way counts as inactive or inconclusive.

`O=C(CCCN1C(=O)/C(=C/c2ccccc2Cl)SC1=S)NNC(=O)c1ccccc1Cl` gave ELG1 DNA repair inconclusive, NPC1 prom act inactive, ELG1 genotoxic inactive, FLuc counter 7.57µM, Rab9 promoter act inactive and SMN2 splice up inactive.
`Cc1ccc(F)c(Cn2cnc3c(cnn3C(C)(C)C)c2=O)c1Cl` gave ELG1 DNA repair inconclusive, NPC1 prom act inactive, ELG1 genotoxic inactive, FLuc counter inconclusive and Rab9 promoter act inactive.
Screening CCOC(=O)c1ccc(N2CCN(c3cccc(Cl)c3)CC2)c(NC(=O)Nc2ccc(OC)cc2OC)c1 returned FLuc counter inactive.
For Cc1cc(C)nc(N/N=C/c2ccc3c(c2)OCCO3)n1 the results were ELG1 DNA repair inconclusive, NPC1 prom act inactive, ELG1 genotoxic inactive, FLuc counter 19µM, Rab9 promoter act inconclusive and SMN2 splice up inactive.
CC1CCC(C(C)C)[C@H](O)C1 (stereo partly specified) was read as SMN2 splice up inactive.
For COc1c(-c2ccc(O)cc2)oc2cc(O)cc(O)c2c1=O the results were ELG1 DNA repair inconclusive, NPC1 prom act inactive, ELG1 genotoxic inactive, FLuc counter inactive and Rab9 promoter act inactive.
`O=Cc1ccccc1-c1cn(CCCOCc2ccccc2)nn1` gave ELG1 DNA repair inactive, NPC1 prom act inactive, ELG1 genotoxic inactive, FLuc counter inactive and Rab9 promoter act inactive.
`COc1ccc(NC(c2ccc(F)cc2)c2nnc(-c3ccccc3Cl)o2)cc1Cl` (stereo unspecified) gave FLuc counter inactive and SMN2 splice up inactive.
For O=C(NCc1ccc(F)cc1)c1cc2ccccc2o1 the results were ELG1 DNA repair inactive, NPC1 prom act inactive, ELG1 genotoxic inactive, FLuc counter inactive and Rab9 promoter act inactive.
Screening COc1ccc(-c2oc3cc(O)c(OC)c(O)c3c(=O)c2OC)cc1 returned ELG1 DNA repair inactive, NPC1 prom act inactive, ELG1 genotoxic inactive, FLuc counter 19µM and Rab9 promoter act inactive.
Screening Cc1cnc(NC(=O)CCc2ccccc2)s1 returned ELG1 DNA repair inconclusive, NPC1 prom act inactive, ELG1 genotoxic inconclusive, FLuc counter inconclusive and Rab9 promoter act inactive.
Cc1cc2oc(C(=O)Nc3ccc(S(N)(=O)=O)cc3)cc(=O)c2cc1C was read as FLuc counter inactive and SMN2 splice up inactive.
Screening O=C(c1cccn2c(=O)c3cc(Br)ccc3nc12)N1CCN(c2ccccn2)CC1 returned ELG1 DNA repair inactive, NPC1 prom act inactive, ELG1 genotoxic inactive, FLuc counter inactive, Rab9 promoter act inactive and SMN2 splice up inactive.
O=C(CSc1cn[nH]n1)Nc1ccc(Cl)cc1Cl was read as ELG1 DNA repair inactive, NPC1 prom act inactive, ELG1 genotoxic inactive, FLuc counter inactive and Rab9 promoter act inactive.
`O=C(Nc1nc2c(s1)CCCC2=O)c1cnccn1` gave ELG1 DNA repair inconclusive, NPC1 prom act inconclusive, ELG1 genotoxic 23.1µM, FLuc counter inconclusive, Rab9 promoter act inconclusive and SMN2 splice up 20µM.
For CCOC(=O)c1c(N)n(-c2cccc(OC)c2)c2nc3ccccc3nc12 the results were FLuc counter inactive.
Screening O=C(N/N=C/c1c(O)ccc2ccccc12)c1cccc(C(F)(F)F)c1 returned ELG1 DNA repair inconclusive, NPC1 prom act inactive, ELG1 genotoxic inactive, FLuc counter inactive, Rab9 promoter act inactive and SMN2 splice up inactive.
For COc1ccccc1/C=C(/NC(=O)c1ccc(Cl)cc1Cl)C(=O)O the results were ELG1 DNA repair inactive, NPC1 prom act inactive, ELG1 genotoxic inactive, FLuc counter inactive, Rab9 promoter act inactive and SMN2 splice up inactive.
CC(C)Oc1cccc(-c2cc(C(=O)N3CCN(S(C)(=O)=O)CC3)c3ccccc3n2)c1 was read as ELG1 DNA repair inconclusive, NPC1 prom act inactive, ELG1 genotoxic inactive, FLuc counter 3.01µM, Rab9 promoter act inactive and SMN2 splice up inconclusive.
Cc1ccc(S(=O)(=O)N2CCCCC2)cc1NC(=O)c1ccc2c(=O)n3c(nc2c1)CCCCC3 was read as ELG1 DNA repair 11.6µM, NPC1 prom act inactive, ELG1 genotoxic inactive, FLuc counter inactive, Rab9 promoter act inactive and SMN2 splice up inactive.
Screening COc1cccc(C(=O)/C=C2\Sc3ccccc3N2C)c1 returned ELG1 DNA repair inconclusive, NPC1 prom act 0.71µM, ELG1 genotoxic 1.5µM, FLuc counter 1.1µM, Rab9 promoter act 0.89µM and SMN2 splice up 6.3µM.
For O=C(NCCOc1ccccc1)c1cc(S(=O)(=O)N2CCOCC2)ccc1F the results were ELG1 DNA repair inactive, NPC1 prom act inactive, ELG1 genotoxic inactive, FLuc counter inactive and Rab9 promoter act inactive.
Screening OCC(O)CN1CCCC1 (stereo unspecified) returned ELG1 DNA repair inactive, NPC1 prom act inactive, ELG1 genotoxic inactive, FLuc counter inactive and Rab9 promoter act inactive.
CCc1nnc(NC(=O)c2ccc(OC)cc2)s1 was read as ELG1 DNA repair inconclusive, NPC1 prom act 0.71µM, ELG1 genotoxic inactive, FLuc counter 4.8µM, Rab9 promoter act 0.32µM and SMN2 splice up 3.2µM.
Screening CCN(CC)CCCNC(=O)c1c(C)oc2ncnc(N3CCOCC3)c12 returned FLuc counter inactive.
`O=C(CSc1ncnc2scc(-c3ccccc3)c12)Nc1ccc(C(=O)O)cc1` gave ELG1 DNA repair inactive, NPC1 prom act inactive, ELG1 genotoxic inactive, FLuc counter 21.3µM and Rab9 promoter act inactive.
Clc1cccc2sc(N3CCCCC3)nc12 was read as ELG1 DNA repair inconclusive, NPC1 prom act inactive, ELG1 genotoxic 23µM, FLuc counter 24µM, Rab9 promoter act inconclusive and SMN2 splice up inconclusive.
Screening COC(=O)c1ccc(NC(=O)c2ccc3nc(C)sc3c2)cc1 returned ELG1 DNA repair inconclusive, NPC1 prom act 0.794µM, ELG1 genotoxic inconclusive, FLuc counter inactive and Rab9 promoter act 0.708µM.
Screening Cc1ccc(C(=O)Nc2ccc3c(c2)nc(CCNC(=O)c2ccco2)n3C)cc1 returned ELG1 DNA repair inconclusive, NPC1 prom act 3.5µM, ELG1 genotoxic inconclusive, FLuc counter inconclusive and Rab9 promoter act 3.5µM.
For CCN(CC(=O)NCc1ccc(Cl)cc1)C(=O)c1ccc(C#N)cc1 the results were ELG1 DNA repair inactive, NPC1 prom act inactive, ELG1 genotoxic inactive, FLuc counter inactive and Rab9 promoter act inactive.
For COc1ccc(OCC(=O)N/N=C/c2ccc(N(C)C)cc2)cc1 the results were ELG1 DNA repair inactive, NPC1 prom act inactive, ELG1 genotoxic inactive, FLuc counter 13µM, Rab9 promoter act inactive and SMN2 splice up inactive.
